PubChem BioAssay (NCI)
The panel holds about 79,000 compounds, 15% with a hit somewhere; the sample as a whole holds those more often. Values without a mark were called inactive. Active and inactive are the calls of the source. No stated cut-off is given here; in the data, active means growth inhibition above about 70%; inactive means the rest.

Columns and labels:
[1] = NCI Yeast Anticancer Drug Screen. Data for the rad52 strain (AID 147);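 further: 0% = growth of vehicle-treated control cultures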; settings: S. cerevisiae rad52 mutant growth inhibition, active compounds read high
Method in brief: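 Screen used a yeast mutant impaired in DNA repair. After compound exposure, growth was measured. Values reflect inhibition compared with vehicle-treated cells.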

[2] = NCI Yeast Anticancer Drug Screen. Data for the wt1 strain (AID 149);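 further: 0% = growth of vehicle-treated wt1 cultures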; settings: S. cerevisiae wt1 strain (SPY 50644) growth inhibition, active compounds read high
Method in brief: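 Compounds are added to wt1 yeast cultures. Growth is then measured. Inhibition is expressed relative to vehicle-treated controls.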

[3] = NCI Yeast Anticancer Drug Screen. Data for the rad50EPP+ strain (AID 151);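 further: 0% = growth of vehicle-treated control cultures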; settings: S. cerevisiae rad50 mutant strain, active compounds read high
Method in brief: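 Exposing the rad50EPP+ strain to each compound, growth was compared with vehicle-only cultures to give inhibition.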

[4] = NCI Yeast Anticancer Drug Screen. Data for the mgt1 strain (AID 153); settings: S. cerevisiae mgt1 mutant growth inhibition, active compounds read high
Method in brief: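 Genetically defined yeast (mgt1) treated with compound; inhibition of growth expressed against vehicle-treated controls.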

[5] = NCI Yeast Anticancer Drug Screen. Data for the rad50 strain (AID 155);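 further: 0% = growth of vehicle-only cultures of the same strain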; settings: S. cerevisiae rad50 strain growth inhibition, active compounds read high
Method in brief: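 Inhibition values express reduced yeast growth in compound-treated cultures relative to vehicle-treated controls.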

[6] = NCI Yeast Anticancer Drug Screen. Data for the mec2-1 strain (AID 157); settings: S. cerevisiae mec2-1 strain, active compounds read high
Method in brief: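 Readout is yeast growth inhibition, normalised to vehicle-treated controls, in the mec2-1 strain exposed to compound.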

[7] = NCI Yeast Anticancer Drug Screen. Data for the rad14 strain (AID 159);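 further: 0% = growth of vehicle-treated control cultures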; settings: S. cerevisiae rad14 strain growth inhibition, active compounds read high
Method in brief: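 A mutant yeast strain defective in DNA damage repair is treated with compound; inhibition of its growth is scored against untreated, vehicle-exposed cultures.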

[8] = NCI Yeast Anticancer Drug Screen. Data for the sgs1 mgt1 strain (AID 161);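 further: 0% = growth of cultures given vehicle only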; settings: S. cerevisiae sgs1 mgt1 strain, active compounds read high
Method in brief: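 Growth of a repair-deficient yeast mutant was monitored after compound treatment and expressed as inhibition relative to vehicle-treated cultures.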

[9] = NCI Yeast Anticancer Drug Screen. Data for the CLN2oe strain (AID 163);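 further: 0% = growth of vehicle-only control cultures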; settings: S. cerevisiae CLN2oe strain, active compounds read high
Method in brief: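 Values reflect how much compound exposure reduced yeast growth, referenced to vehicle-exposed cells. Assay organism is a strain with a defined genetic change affecting cell-cycle control.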

[10] = NCI Yeast Anticancer Drug Screen. Data for the cln2 rad14 strain (AID 165);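 further: 0% = growth equal to vehicle treated cultures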; settings: S. cerevisiae cln2 rad14 strain, active compounds read high
Method in brief: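 Relative to vehicle controls, growth inhibition of compound-treated cln2 rad14 yeast was recorded.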

[11] = NCI Yeast Anticancer Drug Screen. Data for the bub3 strain (AID 167); settings: S. cerevisiae bub3 mutant strain, active compounds read high
Method in brief: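 Steps: expose the mutant yeast strain to compound; grow alongside vehicle-treated cultures; measure growth; express inhibition against the vehicle cultures.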

[12] = NCI Yeast Anticancer Drug Screen. Data for the wt2 strain (AID 169);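 further: 0% = growth of vehicle-treated yeast cultures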; settings: S. cerevisiae wt2 strain growth inhibition, active compounds read high
Method in brief: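 Values express reduction in yeast growth under compound treatment, referenced to vehicle-treated cells.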

[13] = NCI Yeast Anticancer Drug Screen. Data for the mlh1 strain (AID 171);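 further: 0% = growth of vehicle-treated control cultures of the same strain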; settings: S. cerevisiae mlh1 strain growth inhibition, active compounds read high
Method in brief: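 Steps: expose the defined-mutant yeast strain to compound; expose a parallel culture to vehicle; measure growth; express compound effect as inhibition relative to the vehicle culture.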

[14] = NCI Yeast Anticancer Drug Screen. Data for the sgs1 strain (AID 173);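 further: 0% = growth of vehicle-only control cultures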; settings: S. cerevisiae sgs1 mutant, active compounds read high
Method in brief: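 Treat defined-mutant yeast with compound; measure growth; calculate inhibition relative to vehicle-treated cells.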

[15] = NCI Yeast Anticancer Drug Screen. Data for the mlh1 rad18 strain (AID 175); settings: S. cerevisiae mlh1 rad18 strain growth inhibition, active compounds read high
Method in brief: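 Test agents were incubated with a yeast strain of defined genotype (DNA damage repair defect). Inhibition of growth was derived by comparison with vehicle-exposed cultures.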

[16] = NCI Yeast Anticancer Drug Screen. Data for the rad18 strain (AID 177); settings: S. cerevisiae rad18 mutant growth inhibition, active compounds read high
Method in brief: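 A genetically defined yeast mutant impaired in DNA damage repair was treated with test compounds, then its growth was measured against cultures receiving vehicle alone.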

[17] = at 5.0 µM (retest, dose inferred, filed as 0.5)
[18] = at 50.0 µM (retest, dose inferred, filed as 5.0)

## CCN(CC)CCBr
[1]; at 1.2 µM
  growth inhibition: 1%
[1]; at 3.7 µM
  growth inhibition: 4%
[1]; at 11.0 µM
  growth inhibition: 12%
[1]; at 33.0 µM
  growth inhibition: 43%
[1]; at 100.0 µM
  growth inhibition: 82% (active)
[2]; at 1.2 µM
  growth inhibition: -1%
[2]; at 3.7 µM
  growth inhibition: 1%
[2]; at 11.0 µM
  growth inhibition: -6%
[2]; at 33.0 µM
  growth inhibition: -4%
[2]; at 100.0 µM
  growth inhibition: -8%
[3]; at 1.2 µM
  growth inhibition: 2%
[3]; at 3.7 µM
  growth inhibition: 6%
[3]; at 11.0 µM
  growth inhibition: 27%
[3]; at 33.0 µM
  growth inhibition: 68%
[3]; at 100.0 µM
  growth inhibition: 92% (active)
[4]; at 1.2 µM
  growth inhibition: -2%
[4]; at 3.7 µM
  growth inhibition: 0%
[4]; at 11.0 µM
  growth inhibition: -1%
[4]; at 33.0 µM
  growth inhibition: -1%
[4]; at 100.0 µM
  growth inhibition: -2%
[5]; at 1.2 µM
  growth inhibition: 0%
[5]; at 3.7 µM
  growth inhibition: -38%
[5]; [17]
  growth inhibition: 9%
[5]; at 11.0 µM
  growth inhibition: 13%
[5]; at 33.0 µM
  growth inhibition: 53%
[5]; [18]
  growth inhibition: 65%
[5]; at 50.0 µM
  growth inhibition: 70.2% (active)
[5]; at 100.0 µM
  growth inhibition: 89% (active)
[6]; at 1.2 µM
  growth inhibition: -1%
[6]; at 3.7 µM
  growth inhibition: 0%
[6]; [17]
  growth inhibition: -9%
[6]; at 11.0 µM
  growth inhibition: 3%
[6]; at 33.0 µM
  growth inhibition: 1%
[6]; [18]
  growth inhibition: 7%
[6]; at 50.0 µM
  growth inhibition: -12.4%
[6]; at 100.0 µM
  growth inhibition: 28%
[7]; at 1.2 µM
  growth inhibition: -1%
[7]; at 3.7 µM
  growth inhibition: -1%
[7]; at 11.0 µM
  growth inhibition: -1%
[7]; at 33.0 µM
  growth inhibition: -1%
[7]; at 100.0 µM
  growth inhibition: 7%
[8]; [17]
  growth inhibition: 4%
[8]; [18]
  growth inhibition: 38%
[8]; at 50.0 µM
  growth inhibition: 37.5%
[9]; at 1.2 µM
  growth inhibition: 0%
[9]; at 3.7 µM
  growth inhibition: -5%
[9]; at 11.0 µM
  growth inhibition: -5%
[9]; at 33.0 µM
  growth inhibition: -7%
[9]; at 100.0 µM
  growth inhibition: -4%
[10]; [17]
  growth inhibition: -2%
[10]; [18]
  growth inhibition: 1%
[10]; at 50.0 µM
  growth inhibition: 1.5%
[11]; at 1.2 µM
  growth inhibition: 0%
[11]; at 3.7 µM
  growth inhibition: -3%
[11]; [17]
  growth inhibition: -3%
[11]; at 11.0 µM
  growth inhibition: -7%
[11]; at 33.0 µM
  growth inhibition: -6%
[11]; [18]
  growth inhibition: -7%
[11]; at 50.0 µM
  growth inhibition: -11.4%
[11]; at 100.0 µM
  growth inhibition: -16%
[12]; at 1.2 µM
  growth inhibition: -1%
[12]; at 3.7 µM
  growth inhibition: 6%
[12]; at 11.0 µM
  growth inhibition: 0%
[12]; at 33.0 µM
  growth inhibition: -3%
[12]; at 100.0 µM
  growth inhibition: -3%
[13]; at 1.2 µM
  growth inhibition: -1%
[13]; at 3.7 µM
  growth inhibition: -1%
[13]; at 11.0 µM
  growth inhibition: -1%
[13]; at 33.0 µM
  growth inhibition: -2%
[13]; at 100.0 µM
  growth inhibition: -1%
[14]; at 1.2 µM
  growth inhibition: 0%
[14]; at 3.7 µM
  growth inhibition: 4%
[14]; at 11.0 µM
  growth inhibition: 15%
[14]; at 33.0 µM
  growth inhibition: 42%
[14]; at 100.0 µM
  growth inhibition: 73% (active)
[15]; [17]
  growth inhibition: 5%
[15]; [18]
  growth inhibition: 15%
[15]; at 50.0 µM
  growth inhibition: 19.9%
[16]; at 1.2 µM
  growth inhibition: 17%
[16]; at 3.7 µM
  growth inhibition: 54%
[16]; at 11.0 µM
  growth inhibition: 86% (active)
[16]; at 33.0 µM
  growth inhibition: 92% (active)
[16]; at 100.0 µM
  growth inhibition: 96% (active)

## c1ccc2cc3n[se]nc3cc2c1
[1]; at 1.2 µM
  growth inhibition: 2%
[1]; at 3.7 µM
  growth inhibition: 5%
[1]; at 11.0 µM
  growth inhibition: 17%
[1]; at 33.0 µM
  growth inhibition: 47%
[1]; at 100.0 µM
  growth inhibition: 96% (active)
[2]; at 1.2 µM
  growth inhibition: 5%
[2]; at 3.7 µM
  growth inhibition: 2%
[2]; at 11.0 µM
  growth inhibition: 6%
[2]; at 33.0 µM
  growth inhibition: 13%
[2]; at 100.0 µM
  growth inhibition: 72% (active)
[3]; at 1.2 µM
  growth inhibition: 2%
[3]; at 3.7 µM
  growth inhibition: 13%
[3]; at 11.0 µM
  growth inhibition: 33%
[3]; at 33.0 µM
  growth inhibition: 64%
[3]; at 100.0 µM
  growth inhibition: 86% (active)
[4]; at 1.2 µM
  growth inhibition: 6%
[4]; at 3.7 µM
  growth inhibition: 7%
[4]; at 11.0 µM
  growth inhibition: 5%
[4]; at 33.0 µM
  growth inhibition: 27%
[4]; at 100.0 µM
  growth inhibition: 94% (active)
[5]; at 1.2 µM
  growth inhibition: 3%
[5]; at 3.7 µM
  growth inhibition: 5%
[5]; [17]
  growth inhibition: -14%
[5]; at 11.0 µM
  growth inhibition: 19%
[5]; at 33.0 µM
  growth inhibition: 79% (active)
[5]; [18]
  growth inhibition: 55%
[5]; at 50.0 µM
  growth inhibition: 97.5% (active)
[5]; at 100.0 µM
  growth inhibition: 96% (active)
[6]; at 1.2 µM
  growth inhibition: 1%
[6]; at 3.7 µM
  growth inhibition: 2%
[6]; [17]
  growth inhibition: -14%
[6]; at 11.0 µM
  growth inhibition: 8%
[6]; at 33.0 µM
  growth inhibition: 16%
[6]; [18]
  growth inhibition: 3%
[6]; at 50.0 µM
  growth inhibition: 39.4%
[6]; at 100.0 µM
  growth inhibition: 93% (active)
[7]; at 1.2 µM
  growth inhibition: 3%
[7]; at 3.7 µM
  growth inhibition: 4%
[7]; at 11.0 µM
  growth inhibition: 5%
[7]; at 33.0 µM
  growth inhibition: 18%
[7]; at 100.0 µM
  growth inhibition: 98% (active)
[8]; [17]
  growth inhibition: -15%
[8]; [18]
  growth inhibition: 44%
[8]; at 50.0 µM
  growth inhibition: 45.2%
[9]; at 1.2 µM
  growth inhibition: -5%
[9]; at 3.7 µM
  growth inhibition: 0%
[9]; at 11.0 µM
  growth inhibition: 15%
[9]; at 33.0 µM
  growth inhibition: 14%
[9]; at 100.0 µM
  growth inhibition: 78% (active)
[10]; [17]
  growth inhibition: -21%
[10]; [18]
  growth inhibition: 2%
[10]; at 50.0 µM
  growth inhibition: -2.35%
[11]; at 1.2 µM
  growth inhibition: -1%
[11]; at 3.7 µM
  growth inhibition: 1%
[11]; [17]
  growth inhibition: 13%
[11]; at 11.0 µM
  growth inhibition: 4%
[11]; at 33.0 µM
  growth inhibition: 28%
[11]; [18]
  growth inhibition: 25%
[11]; at 50.0 µM
  growth inhibition: 56.8%
[11]; at 100.0 µM
  growth inhibition: 96% (active)
[12]; at 1.2 µM
  growth inhibition: 0%
[12]; at 3.7 µM
  growth inhibition: 1%
[12]; at 11.0 µM
  growth inhibition: 8%
[12]; at 33.0 µM
  growth inhibition: 26%
[12]; at 100.0 µM
  growth inhibition: 95% (active)
[13]; at 1.2 µM
  growth inhibition: 2%
[13]; at 3.7 µM
  growth inhibition: 4%
[13]; at 11.0 µM
  growth inhibition: 11%
[13]; at 33.0 µM
  growth inhibition: 34%
[13]; at 100.0 µM
  growth inhibition: 97% (active)
[14]; at 1.2 µM
  growth inhibition: 2%
[14]; at 3.7 µM
  growth inhibition: 4%
[14]; at 11.0 µM
  growth inhibition: 12%
[14]; at 33.0 µM
  growth inhibition: 33%
[14]; at 100.0 µM
  growth inhibition: 91% (active)
[15]; [17]
  growth inhibition: -11%
[15]; [18]
  growth inhibition: 24%
[15]; at 50.0 µM
  growth inhibition: 76.2% (active)
[16]; at 1.2 µM
  growth inhibition: 4%
[16]; at 3.7 µM
  growth inhibition: 13%
[16]; at 11.0 µM
  growth inhibition: 4%
[16]; at 33.0 µM
  growth inhibition: 68%
[16]; at 100.0 µM
  growth inhibition: 96% (active)
